Screen size: about 2,100 compounds; about 1,100 (52%) were called active. Not shown: some 27% with an inconclusive outcome. So high a share suggests a set chosen from earlier hits. This is one part of the list. Values without a mark were called inactive. The call rests on the fitted dose curve; in most records, active means well fitted inhibition curve with a large enough effect; inconclusive means small, poorly fitted or top-dose-only effect; inactive means no such curve, though single readings can be large or run the other way.
Potency means the concentration at half of the fitted maximal effect.

The target in the experiment is DNA dC->dU-editing enzyme APOBEC-3G (Homo sapiens) (UniProt Q9HC16). Nature of the experiment: qHTS for inhibitors of Vif-A3G interactions: Cherry picks counterscreen.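 Further: hits raise yellow fluorescence by blocking Vif-driven A3G-eYFP degradation; nearly all actives have a fitted effect of over 70% in size.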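 On max response: max response given as percent of control signal.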 The following applies: HeLa A3G-eYFP + Vif (tagged APOBEC3G with the HIV-1 protein that degrades it), eYFP fluorescence, 24 h. Put shortly: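 Readout is eYFP fluorescence (488 nm excitation, 500-530 nm emission) measured on Acumen Explorer after 24 h compound exposure, several concentrations, at 37 deg C. Cells: HeLa stably co-expressing Vif and C-terminally eYFP-tagged A3G; MG132 positive control.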
Chain of DNA dC->dU-editing enzyme APOBEC-3G (Homo sapiens) (Q9HC16 whole entry, looked up): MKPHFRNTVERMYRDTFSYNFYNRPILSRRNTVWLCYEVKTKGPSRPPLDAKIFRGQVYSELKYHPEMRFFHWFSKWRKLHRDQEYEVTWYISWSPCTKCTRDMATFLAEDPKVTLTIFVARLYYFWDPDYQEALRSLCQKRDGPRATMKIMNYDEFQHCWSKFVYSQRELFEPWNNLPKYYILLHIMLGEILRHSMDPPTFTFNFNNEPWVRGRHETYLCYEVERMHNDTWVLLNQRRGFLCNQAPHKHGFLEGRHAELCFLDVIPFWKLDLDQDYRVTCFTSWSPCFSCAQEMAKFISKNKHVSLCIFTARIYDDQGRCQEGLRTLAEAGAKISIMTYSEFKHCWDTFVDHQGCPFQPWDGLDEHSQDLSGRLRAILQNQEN
A general note: qHTS replaces the single test concentration by a dilution series.
For `OCCCn1c(C2CCCN2c2nc(-c3ccc(F)cc3)cs2)nc2cc(Cl)c(N3CCCCC3)cc21` (stereo not drawn), the Potency was 16.4 µM (active).
For `CCOC(=O)c1ccc(NC(=S)NC(=O)C2CCCC2)cc1`, the max response was -2.63%.
With `COc1ccc(OC)c(S(=O)(=O)N/N=C\c2cn(CC(N)=O)c3ccccc23)c1`, the Potency was 15.8 µM (active).
Still for that read-out and setting: the figure for `CC(=O)Nc1cccc(-c2ccnc3c2CC(C(=O)Nc2ccc4c(c2)OCO4)O3)c1` (stereo not drawn) is 1.25 µM (active); for `Cc1ccc(S(=O)(=O)CCSc2nc(C)cc(C(F)(F)F)c2C#N)cc1` it is 17.7 µM (active).
Same read-out and setting: next, `O=[N+]([O-])c1ccc(/C=N/Nc2ccc3ccccc3c2)o1`: 4.98 µM (active); `COC(=O)COc1cccc2c(=O)n(CC(=O)NCc3ccccc3)ccc12`: 6.27 µM (active).
On to `O=[N+]([O-])c1ccc(N=Nc2ccc(O)c3ccccc23)cc1`, for which the Potency was 11.2 µM (active).
For the molecule `Cc1ccc(C2C(C(=O)c3cccs3)=C(O)C(=O)N2c2nnc(C)s2)cc1` (stereo not drawn), the Potency is 19.8 µM (active).
For the molecule `CN1CCC(OC(=O)c2cc3cc(Cl)cc(Cl)c3oc2=O)CC1`, the max response was 17.4%.
As to `Cc1ccc(/C=N/NC(=O)c2nc3nc(C)cc(C)n3n2)cc1`, the max response was -10.8%.
With `Oc1ccc(C2=NNC(=NCc3ccc4c(c3)OCO4)SC2)c(O)c1`, the Potency is 7.9 µM (active).
As to `C=CCOC(=O)C1=C(C)NC(C)=C(C(=O)OCC=C)C1c1cn(-c2ccccc2)nc1-c1ccco1`, the max response is -22.7%.
On the same count and under the same terms, the figure for `CC(C)(C)c1ccc(Oc2ccc(NC(=O)c3ccccc3C(=O)O)cn2)cc1` is 6.3%.
For `CCOc1cc(N(CC)CC)ccc1/C=C(/C#N)c1nc2ccccc2[nH]1`, the max response was 57.6%.
For the molecule `CCN(CC)c1ccc2cc(-c3nc(-c4ccccc4)no3)c(=O)oc2c1`, the Potency is 2.06 µM (active).
Consider `NC(=S)N/N=C/c1ccccc1OC(=O)/C=C/c1ccccc1`, for which the max response is 5.74%.
As for `Cn1c(/C=C/c2ccc([N+](=O)[O-])o2)nc2ccccc2c1=O`, the Potency is 14.6 µM (active).
With `Cc1ccc(Nc2nc(Cl)c(C=O)s2)cc1Cl`, the Potency was 13 µM (active).
With `O=C(/C=C/c1ccco1)N1CCc2ccccc21`, the max response is -19.9%.
In the case of `COc1ccc(NC(=O)c2sc3nc4c(cc3c2N)CN(Cc2ccccc2)CC4)c(OC)c1`, the Potency is 18.4 µM (active).
Consider `N#C/C(=C\c1ccc(Cl)cc1)c1nc2ncccc2[nH]1`, for which the max response is -13.6%.
Take `CC(=O)Oc1cccc(N2C(=O)c3cccc4c([N+](=O)[O-])ccc(c34)C2=O)c1`: the Potency is 15.8 µM (active).
For `Cn1c(=O)c2cc(NC(=O)Cc3cccc4ccccc34)ccc2n1-c1ccccc1`, the Potency was 11.2 µM (active).
For the molecule `CNc1cncc(-c2cc(C)c(O)c(C)c2)n1`, the Potency is 4.98 µM (active).
As to `CN1C2=CC=CC=CC2=[N+](C)C12C([N+](=O)[O-])=CC(=[N+]([O-])[O-])C=C2[N+](=O)[O-]` (stereo not drawn), the max response was -21%.
In the case of `CCOC(=O)c1cnc(-n2nc(C)cc2C)nc1NNc1nc(-c2ccccc2)cc(-c2ccccc2)n1`, the max response is 18.7%.
As for `COCCNC(=S)NN=C1CCCCCC1`, the max response was 0.0981%.
On to `CC#Cc1cc2c(cc1O)CCC1C2CCC2(C)C(O)CCC12` (stereo not drawn), for which the Potency was 4.44 µM (active).
Take `O=C(Cn1cnc2c(cnn2-c2ccc(F)cc2)c1=O)NCc1ccco1`: the Potency is 17.7 µM (active).
As for `S=c1[nH]cnc2sc(-c3ccccc3)cc12`, the max response is 1.89%.
Turning to `CCCCCCCNc1ccc(/C=C/c2ccnc3ccccc23)cc1`, the Potency was 11.6 µM (active).
The same measure, in the same setting: next, `Cc1nc2c3cc(F)ccc3n(Cc3ccccc3)c2s1`: 7.04 µM (active).
On to `CCN(CC)S(=O)(=O)c1cc([N+](=O)[O-])ccc1N=Nc1c(O)[nH]c2ccccc12`, for which the Potency is 23.1 µM (active).
In the case of `Cc1coc(NC(=O)CSc2nc(-c3ccncc3)cc(C(F)(F)F)c2C#N)n1`, the Potency is 16.4 µM (active).
For `N#Cc1ccc(-c2cccnc2)nc1SCC(=O)c1ccccc1`, the Potency is 2.91 µM (active).
Consider `CCOC(=O)Nc1cc2c(c(N)n1)N=C(c1ccccc1)CN2`, for which the Potency was 0.058 µM (active).
On the same count and under the same terms, the figure for `COc1cccc(C(=O)c2sc3nc(-c4ccccc4)cc(C(F)(F)F)c3c2N)c1` is 0.92 µM (active); for `Cc1ccc(C)c(Cn2c(=O)n(CCCC(=O)NCc3ccco3)c(=O)c3sccc32)c1` it is 14 µM (active).
Regarding `CC(C)Cn1c(N)c(C(=O)COC(=O)c2ccc([N+](=O)[O-])o2)c(=O)n(C)c1=O`, the max response is 8.96%.
For the molecule `CCOC(=O)c1cc(-c2ccccc2C)n(CC2CC(c3ccc(OC)cc3)=NO2)n1` (stereo not drawn), the max response was -3.65%.
For the molecule `CN1/C(=C\C=C2/SC(=S)NC2=O)C(C)(C)c2ccccc21`, the Potency was 3.53 µM (active).
Consider `COc1cc(/C=C/c2ccnc3ccccc23)ccc1N(C)C`, for which the Potency was 18.4 µM (active).
Still for that read-out and setting: next, `CN(C)c1ccc(/C=C/c2ccnc3c(Cl)cccc23)cc1`: 11.6 µM (active).
In the case of `CN(C)c1ccc(/C=C/C=C/c2ccnc3ccccc23)cc1`, the Potency was 4.61 µM (active).
Consider `O=C(NCCN1C(=O)S/C(=C\c2ccc(OC(F)F)cc2)C1=O)c1cnccn1`, for which the Potency was 12.5 µM (active).
For the molecule `COCCCN(C(C)=O)c1nc(-c2ccc(OC)cc2)cs1`, the Potency was 14 µM (active).
Turning to `CCCCN(CCC(=O)O)c1ccc(/C=C/c2ccnc3ccccc23)cc1`, the Potency was 18.4 µM (active).
On to `Cc1ccc2nc3c(cc(S(=O)(=O)c4ccccc4)c(=N)n3Cc3ccco3)c(=O)n2c1`, for which the max response is 17.8%.
Consider `CC1=CC(C)(C)NC(=S)N1c1ccc2ccccc2c1`, for which the max response is 5%.
For the molecule `COc1ccc(S(=O)(=O)Nc2cccc3ccccc23)cc1`, the Potency is 5.17 µM (active).
On to `Cc1nc2ccc(NC(=O)c3cc(S(=O)(=O)N(C)c4ccccc4)ccc3Cl)cc2s1`, for which the Potency was 16.4 µM (active).
As to `NC(=O)c1ccc(Cn2c(C(=O)c3cc(Cl)c(N)c(Cl)c3)c3ccccc3[n+]2[O-])cc1`, the Potency was 11.2 µM (active).
On to `CCOc1ccccc1NC(=O)Cn1nnc(C(=O)NCc2cccs2)c1N`, for which the Potency was 0.651 µM (active).
Turning to `CCC(C)n1c(NC(=O)c2ccccc2)c(C#N)c2nc3ccccc3nc21` (stereo not drawn), the Potency is 18.4 µM (active).
On to `Cc1ccc(S(=O)(=O)N2CCN(C(=O)CSC(=S)N3CCCC3)CC2)c(C)c1`, for which the max response is -17.2%.
`O=C1/C(=C/c2ccc(O)cc2)SC(=S)N1Cc1cccnc1`: the max response was -0.458%.
Take `CSc1ccc(C2NC(=O)c3ccccc3N2)cc1` (stereo not drawn): the Potency was 11.2 µM (active).
The same measure, in the same setting: next, `O=C(C[n+]1cccc2cc(Cl)ccc21)c1ccc(I)cc1`: 18.4 µM (active).
As for `CNC(=S)N/N=C/c1ccc(N2CCOCC2)s1`, the max response is 10.6%.
Consider `Nc1c(N(CCC2=CCCCC2)C(=O)c2ccc([N+](=O)[O-])o2)c(=O)[nH]c(=O)n1Cc1ccccc1`, for which the Potency is 13 µM (active).
Take `COc1ccc(-c2coc3cc4oc(=O)cc(-c5ccccc5)c4cc23)cc1F`: the Potency is 2.23 µM (active).
As for `O=C1/C(=C/c2ccc(N3CCCC3)cc2)NC(=S)N1C1CC1`, the Potency is 7.31 µM (active).
On the same count and under the same terms, next, `CC(=O)c1cccc(-c2ccnc3c2CC(C(=O)NCC2CCOCC2)O3)c1` (stereo not drawn): 5.59 µM (active).
`COc1ccc(NC(=O)c2ccc3c(c2)c(C)c(C)n3Cc2ccc(F)cc2)cc1`: the Potency was 5.17 µM (active).
Turning to `CC1(C(=O)NCc2ccccc2)Cc2c(-c3ccc(C(N)=O)cc3)ccnc2O1` (stereo not drawn), the Potency is 6.27 µM (active).
For `CCOC(=O)c1[nH]c(C)c(C(=O)Nc2cc(OC)ccc2OC)c1C`, the Potency was 3.53 µM (active).
As for `CC(=O)c1ccc(-c2ccc(C(=O)Nc3nc(-c4ccccn4)cs3)o2)cc1`, the Potency was 12.5 µM (active).
On to `CCC(=Nc1ccccc1O)C1=C(O)CC(c2ccccc2)CC1=O` (stereo not drawn), for which the max response is 16.4%.
Regarding `Cc1ccc(C=Nc2ccccc2C(N)=O)s1`, the Potency was 2.5 µM (active).
With `CC(=O)Nc1ccc2c(c1)Cc1ccc(Cl)cc1-2`, the max response was -8.49%.
Take `O=C(N/N=C/c1ccc2c(c1)OCO2)c1cccc2ccccc12`: the Potency was 9.94 µM (active).
For `Cc1ccccc1NC(=O)c1ccc2c(c1)c(C)c(C)n2Cc1ccccc1`, the Potency was 2.91 µM (active).
Consider `COc1ccc2nccc(/C=C/c3ccc(N(C)C)cc3)c2c1`, for which the Potency is 18.4 µM (active).
The same measure, in the same setting: the figure for `COc1ccc(-n2nnnc2-c2cccc(OC)c2)cc1` is 1.98 µM (active); for `C[n+]1ccc(/C=C/c2c[nH]c3ccccc23)cc1` it is 8.2 µM (active); for `O=C1N/C(=C\c2ccccc2)c2ccccc21` it is 0.994 µM (active).
Still for that read-out and setting: next, `COc1cccc(OCc2nc3ncc(Br)cc3[nH]2)c1`: 3.14 µM (active).
On the same count and under the same terms, next, `CCCCCCc1cc2cc(-c3nnc(-c4ccccc4)o3)c(=O)oc2cc1O`: 1.98 µM (active); `Clc1ccc2c(c1)C(C1=NCCN1)c1ccccc1CS2` (stereo not drawn): 3.14 µM (active).
Turning to `Cc1ccc2[nH]cc(/C=C/c3cc[n+](C)cc3)c2c1`, the Potency was 1.4 µM (active).
On to `Cc1[nH]c2ccccc2c1/C=N/Nc1ccc([N+](=O)[O-])cc1`, for which the Potency is 8.2 µM (active).
The same measure, in the same setting: next, `CCN(CC)c1ccc2cc(-c3nc4ccccc4n3C)c(=O)oc2c1`: 1.3 µM (active).
On the same count and under the same terms, the figure for `O=[N+]([O-])c1ccc(N/N=C/c2c[nH]c3ccccc23)cc1` is 16.4 µM (active).
Same read-out and setting: next, `O=C(c1ccc(CS(=O)c2ccccc2Cl)o1)N1CCN(c2ccccc2F)CC1` (stereo not drawn): 2.91 µM (active).
With `COc1ccc(C(=O)c2sc3nc(-c4ccc(C)cc4)cc(C(F)(F)F)c3c2N)cc1`, the Potency is 0.731 µM (active).
Turning to `CCN(CC)C(=O)Cn1c(=O)n(-c2ccccc2)c(=O)c2c3c(sc21)CCC3`, the max response was -20.5%.
`COc1cc(Cn2c3ccc(NC(=O)CCc4ccccc4)cc3c(=O)n2C)ccc1F`: the Potency is 3.53 µM (active).
Still for that read-out and setting: the figure for `N#CCc1ccc(NC(=O)/C=C/c2ccc([N+](=O)[O-])o2)cc1` is 13 µM (active); for `CCN(CC)c1nc(C=Cc2ccc(N(C)C)cc2)c2nccnc2n1` it is 0.651 µM (active); for `N#C/C(=C\c1ccc(-c2ccc(F)cc2F)o1)c1nc2ccccc2[nH]1` it is 8.2 µM (active).
Turning to `CC(C)c1ccc(C(=O)NCCCNC(=O)c2cnccn2)cc1`, the max response is 10.5%.
Take `O=c1[nH]c2ccccc2n2c(=S)[nH]nc12`: the max response is -15.5%.

The record behind these values is PubChem BioAssay AID651813 (National Center for Advancing Translational Sciences (NCATS), 2012).
